From PubChem BioAssay (NCATS) come the findings set out here.

Results filed as inconclusive are left out. Where a call stands in place of a potency, no number is given. Calls of active or inactive are those of the source. The call rests on the fitted dose curve; in most records, active means well fitted inhibition curve with a large enough effect; inconclusive means small, poorly fitted or top-dose-only effect; inactive means flat fitted curve, though single readings scatter. Bridge positions count the residues as written; N and C are the ends. Square brackets hold non-standard residues; d marks the D form. Peptide text beside a SMILES is read from it. * marks the point of attachment. Ileψ(thiazoline)Cys = CC[C@H](C)[C@H](N)C1=N[C@H](C(=O)*)CS1; d(aIle) = CC[C@H](C)[C@@H](N)C(=O)O; dOrn = NCCC[C@@H](N)C(=O)O
Potency means the concentration at half of the fitted maximal effect.

One experiment deals with CP215. In words: qHTS profiling for inhibitors of Plasmodium falciparum proliferation (AID 504749). Further: nearly all actives have a fitted effect of over 60% in size. Particulars: P. falciparum in erythrocytes, SYBR Green DNA, 72 h; series mostly up to 12.8 µM. Put shortly:
(§1)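 Fluorescence of SYBR Green-bound parasite DNA, read at 485/535 nm, served as the growth measure. Infected erythrocytes were cultured with compound 72 h; artemisinin (0.29 uM) and DMSO wells defined the normalization range.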
In general terms: In qHTS, concentration-response curves come from the screen itself.
Turning to `CN1CCO[C@H](c2ccccc2)c2ccccc2C1`, the Potency entry was “inactive”.

Take `C[C@H](CCC(=O)O)[C@H]1CC[C@@H]2[C@@H]3[C@@H](O)C[C@H]4C[C@@H](O)CC[C@@]4(C)[C@H]3CC[C@@]21C`: the Potency result is “inactive”.

Regarding `CN(C/C=C\c1ccccc1)Cc1cccc2ccccc12`, the Potency result is “inactive”.

For `CCN(CCCCOC(=O)c1ccc(OC)c(OC)c1)[C@@H](C)Cc1ccc(OC)cc1`, the Potency result is “inactive”.

In the case of `C[C@H](C(=O)O)c1cccc(Oc2ccccc2)c1`, the Potency entry is “inactive”.

With `CC1(C)[C@@H](OC(=O)CCC(=O)O)CC[C@@]2(C)[C@H]1CC[C@@]1(C)[C@H]2C(=O)C=C2[C@H]3C[C@](C)(C(=O)O)CC[C@]3(C)CC[C@@]21C`, the Potency entry was “inactive”.

`CCOC(=O)O[C@@H](C)OC(=O)[C@@H]1N2C(=O)[C@@H](NC(=O)[C@@H](N)c3ccccc3)[C@H]2SC1(C)C`: the Potency entry is “inactive”.

Consider `Cc1ccsc1/C=C\C1=NCCCN1C`, for which the Potency entry is “inactive”.

Take `Cc1cccc(CN2CCN([C@@H](c3ccccc3)c3ccc(Cl)cc3)CC2)c1`: the Potency entry was “inactive”.

In the case of `C#C[C@]1(O)CC[C@@H]2[C@H]3CCC4=CCCC[C@@H]4[C@@H]3CC[C@@]21C`, the Potency entry is “inactive”.

Take `CC[C@H](C)[C@H](N)C1=N[C@H](C(=O)N[C@@H](CC(C)C)C(=O)N[C@@H](CCC(=O)O)C(=O)N[C@@H](C(=O)N[C@H]2CCCCNC(=O)[C@@H](CC(N)=O)NC(=O)[C@@H](CC(=O)O)NC(=O)[C@@H](Cc3cnc[nH]3)NC(=O)[C@@H](Cc3ccccc3)NC(=O)[C@@H]([C@@H](C)CC)NC(=O)[C@@H](CCCN)NC2=O)[C@@H](C)CC)CS1` ({Ileψ(thiazoline)Cys}-LE[d(aIle)]K[dOrn][d(aIle)][dF][dH][dD][dN]; lactam 4-C): the Potency entry is “inactive”.

As to `O=C(O)COCCN1CCN([C@@H](c2ccccc2)c2ccc(Cl)cc2)CC1`, the Potency entry was “inactive”.

Regarding `CCN(CC)CCOC(=O)[C@@H](Cc1cccc2ccccc12)C[C@@H]1CCCO1`, the Potency result is “inactive”.

For `Clc1ccc([C@H](Cn2ccnc2)OCc2c(Cl)cccc2Cl)c(Cl)c1`, the Potency was 5.73 µM (active).

Consider `CC[C@H](CO)NCCN[C@@H](CC)CO`, for which the Potency entry is “inactive”.

A further experiment has as its system CP217. The experiment is described as above. The conditions noted are these: P. falciparum in erythrocytes, SYBR Green DNA, 72 h; series mostly up to 12.8 µM. The procedure, abridged:
as §1
With `CN1CCO[C@H](c2ccccc2)c2ccccc2C1`, the Potency entry was “inactive”.

Regarding `C[C@H](CCC(=O)O)[C@H]1CC[C@@H]2[C@@H]3[C@@H](O)C[C@H]4C[C@@H](O)CC[C@@]4(C)[C@H]3CC[C@@]21C`, the Potency entry is “inactive”.

As to `CN(C/C=C\c1ccccc1)Cc1cccc2ccccc12`, the Potency entry was “inactive”.

Consider `CCN(CCCCOC(=O)c1ccc(OC)c(OC)c1)[C@@H](C)Cc1ccc(OC)cc1`, for which the Potency result is “inactive”.

With `C[C@H](C(=O)O)c1cccc(Oc2ccccc2)c1`, the Potency entry was “inactive”.

For the compound `CC1(C)[C@@H](OC(=O)CCC(=O)O)CC[C@@]2(C)[C@H]1CC[C@@]1(C)[C@H]2C(=O)C=C2[C@H]3C[C@](C)(C(=O)O)CC[C@]3(C)CC[C@@]21C`, the Potency result is “inactive”.

As to `CCOC(=O)O[C@@H](C)OC(=O)[C@@H]1N2C(=O)[C@@H](NC(=O)[C@@H](N)c3ccccc3)[C@H]2SC1(C)C`, the Potency result is “inactive”.

Regarding `Cc1ccsc1/C=C\C1=NCCCN1C`, the Potency entry was “inactive”.

With `C#C[C@]1(O)CC[C@@H]2[C@H]3CCC4=CCCC[C@@H]4[C@@H]3CC[C@@]21C`, the Potency entry is “inactive”.

`CC[C@H](C)[C@H](N)C1=N[C@H](C(=O)N[C@@H](CC(C)C)C(=O)N[C@@H](CCC(=O)O)C(=O)N[C@@H](C(=O)N[C@H]2CCCCNC(=O)[C@@H](CC(N)=O)NC(=O)[C@@H](CC(=O)O)NC(=O)[C@@H](Cc3cnc[nH]3)NC(=O)[C@@H](Cc3ccccc3)NC(=O)[C@@H]([C@@H](C)CC)NC(=O)[C@@H](CCCN)NC2=O)[C@@H](C)CC)CS1` ({Ileψ(thiazoline)Cys}-LE[d(aIle)]K[dOrn][d(aIle)][dF][dH][dD][dN]; lactam 4-C): the Potency entry was “inactive”.

On to `O=C(O)COCCN1CCN([C@@H](c2ccccc2)c2ccc(Cl)cc2)CC1`, for which the Potency result is “inactive”.

`CCN(CC)CCOC(=O)[C@@H](Cc1cccc2ccccc12)C[C@@H]1CCCO1`: the Potency result is “inactive”.

Regarding `Clc1ccc([C@H](Cn2ccnc2)OCc2c(Cl)cccc2Cl)c(Cl)c1`, the Potency is 2.24 µM (active).

Turning to `CC[C@H](CO)NCCN[C@@H](CC)CO`, the Potency result is “inactive”.

A further experiment relates to CP237. The description is as above. Particulars: P. falciparum in erythrocytes, SYBR Green DNA, 72 h; series mostly up to 12.8 µM. Put shortly:
as §1
Turning to `CN1CCO[C@H](c2ccccc2)c2ccccc2C1`, the Potency was 2 µM (active).

Turning to `C[C@H](CCC(=O)O)[C@H]1CC[C@@H]2[C@@H]3[C@@H](O)C[C@H]4C[C@@H](O)CC[C@@]4(C)[C@H]3CC[C@@]21C`, the Potency result is “inactive”.

As to `CN(C/C=C\c1ccccc1)Cc1cccc2ccccc12`, the Potency result was “inactive”.

On to `CCN(CCCCOC(=O)c1ccc(OC)c(OC)c1)[C@@H](C)Cc1ccc(OC)cc1`, for which the Potency entry was “inactive”.

Turning to `C[C@H](C(=O)O)c1cccc(Oc2ccccc2)c1`, the Potency result is “inactive”.

On to `CC1(C)[C@@H](OC(=O)CCC(=O)O)CC[C@@]2(C)[C@H]1CC[C@@]1(C)[C@H]2C(=O)C=C2[C@H]3C[C@](C)(C(=O)O)CC[C@]3(C)CC[C@@]21C`, for which the Potency entry was “inactive”.

Consider `CCOC(=O)O[C@@H](C)OC(=O)[C@@H]1N2C(=O)[C@@H](NC(=O)[C@@H](N)c3ccccc3)[C@H]2SC1(C)C`, for which the Potency entry is “inactive”.

Consider `Cc1ccsc1/C=C\C1=NCCCN1C`, for which the Potency entry is “inactive”.

For the compound `Cc1cccc(CN2CCN([C@@H](c3ccccc3)c3ccc(Cl)cc3)CC2)c1`, the Potency result was “inactive”.

Take `C#C[C@]1(O)CC[C@@H]2[C@H]3CCC4=CCCC[C@@H]4[C@@H]3CC[C@@]21C`: the Potency entry was “inactive”.

Turning to `CC[C@H](C)[C@H](N)C1=N[C@H](C(=O)N[C@@H](CC(C)C)C(=O)N[C@@H](CCC(=O)O)C(=O)N[C@@H](C(=O)N[C@H]2CCCCNC(=O)[C@@H](CC(N)=O)NC(=O)[C@@H](CC(=O)O)NC(=O)[C@@H](Cc3cnc[nH]3)NC(=O)[C@@H](Cc3ccccc3)NC(=O)[C@@H]([C@@H](C)CC)NC(=O)[C@@H](CCCN)NC2=O)[C@@H](C)CC)CS1` ({Ileψ(thiazoline)Cys}-LE[d(aIle)]K[dOrn][d(aIle)][dF][dH][dD][dN]; lactam 4-C), the Potency result was “inactive”.

For the compound `O=C(O)COCCN1CCN([C@@H](c2ccccc2)c2ccc(Cl)cc2)CC1`, the Potency result was “inactive”.

`CCN(CC)CCOC(=O)[C@@H](Cc1cccc2ccccc12)C[C@@H]1CCCO1`: the Potency entry is “inactive”.

For `Clc1ccc([C@H](Cn2ccnc2)OCc2c(Cl)cccc2Cl)c(Cl)c1`, the Potency is 3.16 µM (active).

Turning to `C[C@@H](CNC1CCCCC1)OC(=O)c1ccccc1`, the Potency was 3.16 µM (active).

Regarding `CC[C@H](CO)NCCN[C@@H](CC)CO`, the Potency entry is “inactive”.
